The list is not random: actives were taken first. Their share in the collection is about 3.2%.
Kir21 inh = inhibitors of mouse Kir2.1 inward-rectifier potassium channel | Inward rectifier potassium channel 2 (Mus musculus), P35561 | HEK293-Kir2.1, FluxOR thallium flux fluorescence; stronger effect = lower value | B-score at 10 µM | 0.85% of 310,000 active;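 active = fluorescence ratio B-score at or below minus 3 SD of library scores, with starting-brightness B-score within 2 SD, cut at about -4.2 in these data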;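 also: channel flux triggered by added potassium and thallium sulfate stimulus; B-score of peak minus minimum fluorescence over baseline after thallium stimulus; more negative B-score means stronger Kir2.1 block with less thallium influx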
CHT inh = inhibitors of human choline transporter CHT. 0.86% of 310,000 active. CHT-expressing cells, membrane potential dye, choline response; stronger effect = lower value. High affinity choline transporter 1 (Homo sapiens), Q9GZV3. B-score at 10 µM. AID 488975, 2010;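 active = B-score over 3 SD under the library average, and starting fluorescence ratio not unusually high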;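 also: choline stimulus applied at its EC90 after an EC20 pre-addition; B-score computed on integrated fluorescence ratio after choline addition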
Target sequence (Q9GZV3 whole entry, looked up): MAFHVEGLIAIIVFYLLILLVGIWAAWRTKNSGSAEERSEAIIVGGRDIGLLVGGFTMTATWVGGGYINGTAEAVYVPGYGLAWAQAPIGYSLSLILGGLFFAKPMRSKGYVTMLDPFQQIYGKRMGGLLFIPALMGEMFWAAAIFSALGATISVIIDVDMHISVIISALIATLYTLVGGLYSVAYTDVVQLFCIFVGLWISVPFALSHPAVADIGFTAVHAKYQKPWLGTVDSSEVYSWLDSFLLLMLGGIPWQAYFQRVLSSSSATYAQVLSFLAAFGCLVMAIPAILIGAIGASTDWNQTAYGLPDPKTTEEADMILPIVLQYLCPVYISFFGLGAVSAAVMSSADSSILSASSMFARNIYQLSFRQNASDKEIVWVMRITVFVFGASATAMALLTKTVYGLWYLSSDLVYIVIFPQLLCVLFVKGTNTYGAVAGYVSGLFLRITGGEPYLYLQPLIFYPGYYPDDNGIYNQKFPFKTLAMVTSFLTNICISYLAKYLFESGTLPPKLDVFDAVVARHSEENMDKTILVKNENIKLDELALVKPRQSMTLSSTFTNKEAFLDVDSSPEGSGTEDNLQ
TMEM16A inh = TMEM16A chloride channel inhibitors, primary screen, cell-based, HTS; Anoctamin-1 (Mus musculus), Q8BHY3; normalized B-score (activity score, 25-100; higher = stronger inhibition) at 10 µM; HEK293 TMEM16A/YFP iodide influx fluorescence, ionomycin; 1.2% of 310,000 active;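 active = ratio plate-corrected score three or more library SD toward inhibition, starting fluorescence score within five deviations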;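 also: score derived from kinetic fluorescence span divided by baseline fluorescence per well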
Rce1 inhib = yeast Rce1p protease inhibitors, primary screen, biochemical, fluorescence, cell-free homogeneous | CAAX prenyl protease 2 (Saccharomyces cerevisiae (strain ATCC 204508 / S288c)), Q03530 | 0.27% of 290,000 active | yeast membranes, quenched prenylated peptide cleavage fluorescence | calls only;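 active = fall in fluorescence gain of 50% or more versus controls, with final raw signal at or below 3038400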
ANO1 activ = TMEM16A chloride channel activators or potentiators, primary screen, cell-based, HTS; HEK293 TMEM16A/YFP-H148Q/I152L, iodide quench fluorescence; stronger effect = lower value; B-score at 10 µM; 0.3% of 340,000 active; AID 623877, 2012;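 active = fluorescence-ratio B-score plate-corrected deviation score at least 3 library SD below zero, with starting fluorescence score within 5 deviations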;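 also: channel opened by trigger with iodide after compound preincubation; score built on the fluorescence ratio of max minus min over baseline; more negative score means more quench and so TMEM16A activation or potentiation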
CHT PAM = CHT positive allosteric modulators, primary screen, cell-based, membrane potential dye, choline EC20 | High affinity choline transporter 1 (Homo sapiens), Q9GZV3 | CHT-expressing cells; stronger effect = higher value; LV-AA mutant CHT in HEK293 cells | B-score at 10 µM | 0.49% of 310,000 active;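 active = initial fluorescence not abnormally high and integrated response B-score, plate-corrected, over 3 SD above library mean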
TMEM16A reconf = TMEM16A chloride channel inhibitors, confirmation, cell-based, re-confirmation. HEK293 TMEM16A/YFP-H148Q, iodide quench fluorescence; ionomycin added to raise cell calcium. shares compounds with TMEM16A inh. inhibition, % at 10 µM. 39% of 2,300 active;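 active = mean duplicate percent inhibition, scaled so buffer wells are 0 and the reference blocker 100, over three buffer SD above buffer mean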
TMEM16A Ca cntr = calcium mobilization in TMEM16A/YFP HEK293 cells, confirmation, counter-screen for TMEM16A inhibitor project; calcium response (% of ionomycin), % at 10 µM; Fluo4 calcium mobilization; AID 652231, 2013; shares compounds with TMEM16A inh; 2% of 2,300 active;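 active = duplicate-averaged calcium signal over 20% of the ionomycin maximum, relative to buffer baseline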;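 also: each well's signal is peak minus trough fluorescence divided by its pre-addition baseline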
Parental YFP cnt = iodide YFP quench changes in parental YFP-HEK293, counter-screen for TMEM16A inhibitor project, cell-based. shares compounds with TMEM16A inh. ionomycin. YFP ratio F(max-min)/F0 at 10 µM. 2,300 tested, under 10 active. AID 652233, 2013;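 active = yellow fluorescent protein signal ratio exceeding the buffer control mean by over 5 SD of those controls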;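 also: ratio is mean of duplicate wells from kinetic YFP trace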
ClC-1 rat inh = ClC-1 chloride channel inhibition, selectivity assay for TMEM16A inhibitor project, cell-based, voltage-dependent ClC-1; 2,300 tested, under 10 active; shares compounds with TMEM16A inh; AID 652236, 2013; CHO ClC-1-YFP, iodide influx fluorescence quench; iodide control reads 0, buffer control 100; ratio percent, % at 10 µM;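 active = duplicate-mean ratio percent above the mean of iodide-only control wells, which defines zero, plus 5 of their SD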;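 also: higher percent means stronger block of ClC-1 iodide influx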
Of the large screens only hits and unclear results are named; the others gave an inactive call (follow-up assays come after a bar, where shown).

Cc1ccnc(Nc2nc(-c3ccc(O)cc3O)cs2)c1	none (no result: Rce1 inhib)
Cc1cc(NC(C)c2ccccc2)n2ncc(-c3ccccc3)c2n1 (configuration not stated)	TMEM16A inh 100 | TMEM16A reconf inactive | TMEM16A Ca cntr inactive | Parental YFP cnt inactive | ClC-1 rat inh inactive
CC(=O)Nc1ccc2c(c1)N(C(C)=O)c1ccccc1CC2	none
Cc1cc(=O)n2[nH]c(N)c(N=Nc3ccccc3)c2n1	none
O=C(Nc1nc(-c2cc(Cl)sc2Cl)cs1)c1ccc(Br)s1	TMEM16A inh 25 | TMEM16A reconf inactive | TMEM16A Ca cntr inactive | Parental YFP cnt inactive | ClC-1 rat inh inactive
Cc1ccc(C(=O)C(C)Oc2ccc3ccc(=O)oc3c2)cc1 (configuration not stated)	none
CCC(=O)N=c1ccn(C2=Nc3ccccc3NC2=C(C#N)C#N)cc1	none
CCOC(=O)c1cnc2sc3c(n2c1=O)CCCC3	TMEM16A inh 100 (no result: Kir21 inh, Rce1 inhib) | TMEM16A reconf inactive | TMEM16A Ca cntr inactive | Parental YFP cnt inactive | ClC-1 rat inh inactive
Cc1ccc(S(=O)(=O)NC2=NCN(C(C)C)CN2)cc1	none (no result: Rce1 inhib)
CC(Oc1ccccc1)C(=O)Nc1ccc(NC(=O)c2ccccc2)cc1 (configuration not stated)	none
CCCCCOC(=O)CSc1nnc(-c2cc(OC)c(OC)c(OC)c2)o1	TMEM16A inh 25 | TMEM16A reconf inactive | TMEM16A Ca cntr inactive | Parental YFP cnt inactive | ClC-1 rat inh inactive
COc1ccc(OC)c(S(=O)(=O)Nc2c(NC3CCCCC3)c3ccccc3oc2=O)c1	none
COc1ccc(Cl)cc1C(=O)Nc1ccccc1N1CCCCC1	none
Cc1nc2ccccc2c2c1CC(C(C)(Cl)Br)O2 (configuration not stated)	TMEM16A inh 25 | TMEM16A reconf 18% | TMEM16A Ca cntr inactive | Parental YFP cnt inactive | ClC-1 rat inh inactive
COc1ccc(NC(=O)c2ccc(Cc3ccc(C)cc3)o2)cc1	TMEM16A inh 25 | TMEM16A reconf inactive | TMEM16A Ca cntr inactive | Parental YFP cnt inactive | ClC-1 rat inh inactive
COc1ccc(-c2nc3cnccn3c2NCc2ccccc2)cc1SC1CCCCC1	TMEM16A inh 25 | TMEM16A reconf inactive | TMEM16A Ca cntr inactive | Parental YFP cnt inactive | ClC-1 rat inh inactive
NC(=O)c1ccc(=O)n(Cc2ccc(F)c(F)c2)c1	none
O=C1C=C(c2ccoc2)N2CCC[C@H]2C1	none (no result: Kir21 inh, CHT inh, TMEM16A inh, Rce1 inhib, CHT PAM)
O=C(COC(=O)C1CC2C=CC1C2)Nc1ccc([N+](=O)[O-])cc1 (configuration not stated)	none (no result: Kir21 inh, CHT inh, TMEM16A inh, Rce1 inhib, CHT PAM)
CC1Cc2c([nH]c3ccccc23)C2c3ccccc3CN12 (configuration not stated)	none
O=c1cc(-c2ccccc2Cl)oc2c(NS(=O)(=O)c3ccccc3OC(F)(F)F)ccc(O)c12	none
CCOc1ccc(N(Cc2nnc3n2CCCCC3)C(=O)Nc2cccc(C)c2)cc1	none | TMEM16A reconf inactive | TMEM16A Ca cntr inactive | Parental YFP cnt inactive | ClC-1 rat inh inactive
C=CCOc1ccc(C2/C(=C(/O)c3ccc(OC)cc3)C(=O)C(=O)N2CCN2CCNCC2)cc1 (configuration not stated)	none
Cc1ccccc1-c1nc(-c2ccc(NC(=O)c3cccs3)cc2)no1	none | TMEM16A reconf inactive | TMEM16A Ca cntr inactive | Parental YFP cnt inactive | ClC-1 rat inh inactive
COc1ccc(C(=O)C[n+]2cccc(C(N)=O)c2)cc1	none
COc1ccc(C)cc1Nc1n[n+](-c2ccccc2)c(-c2ccc(C(=O)O)cc2)s1	none
CCC(C)(C)C(=O)Nc1ncc(S(=O)(=O)c2ccc([N+](=O)[O-])cc2)s1	TMEM16A inh 25 | TMEM16A reconf 28.5% | TMEM16A Ca cntr inactive | Parental YFP cnt inactive | ClC-1 rat inh inactive
COc1ccc(N(CC(=O)NCc2ccccc2)S(=O)(=O)c2c(C)n[nH]c2C)cc1	none
CCOC(=O)c1ccc(NC(=O)CCc2nc(-c3ccccc3Cl)no2)cc1	TMEM16A inh 100 | TMEM16A reconf 38% | TMEM16A Ca cntr inactive | Parental YFP cnt inactive | ClC-1 rat inh inactive
COc1ccc(CCn2c(=S)[nH]c3cc(C(=O)NCc4ccco4)ccc3c2=O)cc1OC	TMEM16A inh 25 (no result: Kir21 inh) | TMEM16A reconf inactive | TMEM16A Ca cntr inactive | Parental YFP cnt inactive | ClC-1 rat inh inactive
Cc1nc(-c2ccc(Cl)cc2)sc1C1(C)CC(c2ccc(Cl)cc2)=NO1 (configuration not stated)	TMEM16A inh 25 | TMEM16A reconf inactive | TMEM16A Ca cntr inactive | Parental YFP cnt inactive | ClC-1 rat inh inactive
Cc1ccc(C(C)C)c(Oc2nnnn2-c2ccccc2)c1	TMEM16A inh 25 | TMEM16A reconf 26% | TMEM16A Ca cntr inactive | Parental YFP cnt inactive | ClC-1 rat inh inactive
CCC1=NN(C(=O)c2ccccc2O)C(O)(c2ccccc2)C1 (configuration not stated)	TMEM16A inh 25 | TMEM16A reconf inactive | TMEM16A Ca cntr inactive | Parental YFP cnt inactive | ClC-1 rat inh inactive
C=CCNC(=O)c1oc2ccc(S(=O)(=O)N(CC)CC)cc2c1C	TMEM16A inh 25 | TMEM16A reconf inactive | TMEM16A Ca cntr inactive | Parental YFP cnt inactive | ClC-1 rat inh inactive
OCC1(Cc2ccccc2)CCN(Cc2cnc(-c3ccc(Cl)cc3)nc2)CC1	none | TMEM16A reconf inactive | TMEM16A Ca cntr inactive | Parental YFP cnt inactive | ClC-1 rat inh inactive
CCOC(=O)C1CCN(C(=O)COC(=O)c2c(C)c(CC)nc3ccccc23)CC1	none (no result: Kir21 inh, CHT inh, TMEM16A inh, Rce1 inhib, CHT PAM)
CN(C)S(=O)(=O)c1cccc(NC(=O)CSc2ncnc3ccccc23)c1	TMEM16A inh 25 | TMEM16A reconf inactive | TMEM16A Ca cntr inactive | Parental YFP cnt inactive | ClC-1 rat inh inactive

Compound activity deposited in PubChem BioAssay by several laboratories.
